ChEMBL document CHEMBL4513216, “Probing the Open Global Health Chemical Diversity Library for Multistage-Active Starting Points for Next-Generation Antimalarials” (ACS Infect Dis, 2020)
Hit rate of the full screen: of about 69,000 compounds, about 8,600 (12%) showed an effect of 50% or more. For the sample, strong results were picked, then their nearest neighbours and some compounds at random.

System: Plasmodium berghei
Assay: Screen against P. berghei liver stage (PbLuc), transformed with Luciferase, at 10uM
Format: functional, HepG2
Settings: tested at 10 uM

SMILES | INHIBITION [%]
CC(c1ccc(Br)cc1)N1CCCN(C(N)=O)CC1 (stereo not given) | 12.3
Cc1ccsc1CNC(=O)NC(C)c1ccc2c(c1)CCC(=O)N2 (stereo not given) | -121
Cc1ncsc1CN1CCN(C2CCOCC2)CC(C(N)=O)C1 (stereo not given) | 25.6
C[C@@H]1CN(C2(C(=O)N3CCCCCC3)Cc3ccccc3C2)C[C@H](C)O1 | -0.182
Cc1nc2[nH]cnc(NCCN3CCOCC3)c-2n1 | 36.8
CC(C)Nc1cc(-c2c[nH]nc2C2CCN(C(=O)C3CC3)C2)ccn1 (stereo not given) | 87.85
O=C(c1cnc2c(cnn2C2CCCC2)c1)N1CCN(CCO)CC1 | 24
O=C(COc1ccccc1)NCC1CCN(Cc2ccsc2)CC1 | 27
CN(C)Cc1nc(C(C)(C)NC(=O)c2ccnn2C)no1 | 57.6
Cc1cc(CN(C)c2nc(-c3ccco3)nc3c2CCN(C)CC3)on1 | 30
CC(=O)N[C@H]1CCO[C@@H](c2cccc(NC(=O)c3cccc(F)c3)c2)C1 | 6.74
CCN(C)c1ncc2c(c1C(=O)O)CCN(C1CCOC1)C2 (stereo not given) | 33.4
CN1CCN(C(=O)c2cn(-c3ccc(C(F)(F)F)cn3)nn2)CC1 | 59.1
CS(=O)(=O)c1ccc(CNC(=O)N2CCC(C(N)=O)CC2)cc1 | -60.8
COc1ccc(C(=O)N2CCOCC2c2ccc(C)o2)cc1 (stereo not given) | 68
CCC(NC(=O)C1CCN(S(C)(=O)=O)CC1)c1ccc(OC)c(C)c1 (stereo not given) | 23.5
O=C(CN1C[C@@H]2CC[C@H]1CN(Cc1ccccn1)C2)NCc1cccs1 | 51.1
Cc1cccc(-c2nc(CN3CCCCC3Cn3cncn3)no2)c1 (stereo not given) | 13.9
COCCOCC(=O)N1C[C@@H]2CC[C@H](Oc3ccccc3F)[C@@H]2C1 | 15.9
O=C(NC1CC1)c1cc2c(s1)CCN2C(=O)C1CC1 | 51.4
NC(=O)c1ccc(NC(=O)Cn2cc(-c3ccccc3)ncc2=O)cc1 | 26.8
CCc1nc(C2CCCN2CC(=O)Nc2cc(C)on2)no1 (stereo not given) | 22.3
CC(C(=O)N(C)C)N1CCc2onc(-c3cccc(F)c3)c2C1 (stereo not given) | 40.9
CCOc1ccnc(N2CCN(C(=O)c3cccnc3)CC2)n1 | 15.5
Cc1cc(C)nc(C2CCN(C(=O)CCn3nnc4ccccc43)C2)n1 (stereo not given) | 22
Cc1ccc(S(=O)(=O)N2C[C@H]3C[C@H](NC(=O)c4ccccn4)[C@H]3C2)cc1 | 92.9
Cc1ccc2c(c1)cc(CN1CC[C@](C)(O)[C@H](C)C1)n2C | 42.1
Cn1c(CN2CCN(CC3CCCO3)CC2)nc2ccccc21 (stereo not given) | 27.6

SMILES | INHIBITION [%]
COc1c(C)cnc(CN2CCn3c(C)nnc3C2)c1C | -7.53
CN(C)c1ccc(C(O)CNS(=O)(=O)C2CC2)cc1 (stereo not given) | 38.1
CN(Cc1cccs1)c1nc2c(cnn2C(C)(C)C)c(=O)[nH]1 | 53.5
Cc1nc(C(C)Nc2ncnc3c2CCNCC3)c(C)s1 (stereo not given) | -10.9
CCCSc1ncc(Cl)c(C(=O)NC(CCSC)C(=O)O)n1 (stereo not given) | 26.3
O=C(c1ccc[nH]1)N1C[C@H]2CN(Cc3cccc(F)c3)C(=O)[C@H]2C1 | 8.53
CCNc1cc2c(nn1)CCN(C(=O)c1ccoc1)C2 | 39.2
CC(NC1(CNC(=O)OC(C)(C)C)CCOCC1)c1ccccc1 (stereo not given) | 36.6
Cc1nc(-c2ccccc2)sc1CSC(C)C(N)=O (stereo not given) | -48.3
COCCN1Cc2ccccc2C2(CCN(S(C)(=O)=O)CC2)C1 | -21.1
O=C(NCCCn1cncn1)c1ccc(-c2ccco2)[nH]c1=O | 56.3
Cn1nc(C2CNCCO2)cc1CCOc1ccc(Cl)cc1 (stereo not given) | 16.5
CCOc1ncccc1NC(=O)c1cccs1 | -10.9
CCc1nc(NS(=O)(=O)c2ccc(C)cc2Cl)no1 | 4.74
O=C(NCc1ccco1)[C@H]1CC[C@@H]2[C@@H](CCN2Cc2nccs2)O1 | -30.1
COc1ccnc(CN2CCC=C(C(C)NC(C)=O)C2)c1OC (stereo not given) | 36.2
CC(NCc1ccccc1Cl)c1ccc2[nH]c(=O)[nH]c2c1 (stereo not given) | 40.9
NCc1cccc(NC(=O)CCN2CCOCC2)c1 | -5.1
CN1CCCC1CNC(=O)CCCOc1ccc(I)cc1 (stereo not given) | 18.625
CC(Nc1cccc(CN2CCOC2=O)c1)C(=O)Nc1ccccc1 (stereo not given) | 35.4
CC(C)N(C)Cc1ncn2c1CN(C(=O)C1CCCO1)CCC2 (stereo not given) | 4.08
Cc1noc(C2CCC3(CCN(C(=O)c4cc(C5CC5)on4)CC3)O2)n1 (stereo not given) | 7.53
Cn1ccnc1CN1CCCN(C(=O)COC2CCCC2)CC1 | -11.4
CCn1c(CN(C)C(=O)c2ccc(N(C)C)nc2)nc2ccccc21 | -17.4
Cc1cccc(C(=O)N2CCN(C)CC2)c1NC(=O)c1ccncc1 | 52.6
CC(C)n1nccc1NC(=O)NCCc1nc2ccc(F)cc2n1C | 73.6
COc1ccc(-c2n[nH]c(C)c2CC(=O)NCCN2CCOCC2)cc1 | 29.3
